Source: PubChem BioAssay (Tox21)
Inconclusive results are not listed. Where a call stands in place of a potency, no number is given. A number with no mark means an inactive call. Calls of active or inactive are those of the source. Unless noted, calls come from the whole dose curve; as a rule, active = well fitted curve in the direction sought with a large enough effect in the repeat runs; inconclusive = weak or mixed curves; inactive = no such curve, though single readings can be large; an effect the other way counts as inactive or inconclusive.

Experiments:
[1] = target: Luciferin 4-monooxygenase (Photinus pyralis) (UniProt P08659); test: qHTS assay to identify small molecule inhibitors of firefly luciferase (AID 1224835); note: nearly all actives have a fitted effect of over 25% in size; note: potency is the fitted concentration of half-maximal effect
Chain of Luciferin 4-monooxygenase (Photinus pyralis) (P08659 whole entry, looked up): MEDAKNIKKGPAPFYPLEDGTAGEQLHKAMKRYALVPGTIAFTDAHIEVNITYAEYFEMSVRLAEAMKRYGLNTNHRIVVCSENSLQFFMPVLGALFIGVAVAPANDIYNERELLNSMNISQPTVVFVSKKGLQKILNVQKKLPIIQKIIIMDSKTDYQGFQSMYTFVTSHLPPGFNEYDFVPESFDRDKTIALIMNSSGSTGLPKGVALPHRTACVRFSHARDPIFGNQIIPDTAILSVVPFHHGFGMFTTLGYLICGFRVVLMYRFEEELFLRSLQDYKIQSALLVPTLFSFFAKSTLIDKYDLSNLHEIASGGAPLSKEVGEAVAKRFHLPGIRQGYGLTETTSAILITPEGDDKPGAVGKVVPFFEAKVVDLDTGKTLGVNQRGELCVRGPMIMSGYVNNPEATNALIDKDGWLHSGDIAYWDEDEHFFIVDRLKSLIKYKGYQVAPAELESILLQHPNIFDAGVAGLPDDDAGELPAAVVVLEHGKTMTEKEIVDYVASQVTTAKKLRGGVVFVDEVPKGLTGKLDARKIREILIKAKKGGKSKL
How it was run: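 Biochemical qHTS: compounds run as interplate titrations against purified firefly enzyme, with D-luciferin and ATP each at its KM concentration. Light output recorded by CCD imaging.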

[2] = qHTS assay to identify small molecule agonists of the constitutive androstane receptor (CAR) signaling pathway - cell viability counter screen (AID 1224836); note: series mostly up to about 92 µM; nearly all actives have a fitted effect of over 45% in size
How it was run: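 Double-stable HepG2 hepatoma cells (hCAR plus CYP2B6-2.2kb) are treated for 23 h at 37 C with test compounds in 15-point concentration series. PK11195 at 0.75 uM final is co-added. Cell viability is quantified by CellTiter-Fluor.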

[3] = qHTS assay to identify small molecule antagonists of the constitutive androstane receptor (CAR) signaling pathway - cell viability counter screen (AID 1224837); note: series mostly up to about 92 µM; nearly all actives have a fitted effect of over 45% in size
How it was run: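 In quantitative HTS format, compounds at 15 concentrations were applied to HepG2 cells double-transfected with hCAR and CYP2B6-2.2kb under 50 nM CITCO stimulation; live-cell protease activity was read after 23 hr via CellTiter-Fluor.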

[4] = target: Nuclear receptor subfamily 1 group I member 3 (Homo sapiens) (UniProt Q14994); test: qHTS assay to identify small molecule antagonists of the constitutive androstane receptor (CAR) signaling pathway (AID 1224838); note: nearly all actives have a fitted effect of over 40% in size
Chain of Nuclear receptor subfamily 1 group I member 3 (Homo sapiens) (Q14994 whole entry, looked up): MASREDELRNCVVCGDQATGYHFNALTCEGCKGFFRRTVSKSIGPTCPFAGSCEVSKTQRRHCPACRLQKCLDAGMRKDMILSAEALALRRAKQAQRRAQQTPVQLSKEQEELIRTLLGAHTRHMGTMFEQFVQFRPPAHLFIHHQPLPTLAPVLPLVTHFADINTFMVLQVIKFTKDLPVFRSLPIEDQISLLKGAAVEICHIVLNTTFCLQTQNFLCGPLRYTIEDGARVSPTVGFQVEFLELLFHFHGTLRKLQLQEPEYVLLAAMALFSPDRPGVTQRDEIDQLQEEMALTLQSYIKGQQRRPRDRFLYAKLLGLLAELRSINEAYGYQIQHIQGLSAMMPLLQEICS
How it was run: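 CITCO-stimulated (50 nM final) HepG2 cells stably transfected with hCAR and CYP2B6-2.2kb luciferase were exposed to compounds at 15 concentrations for 24 h at 37 C/5% CO2. A luciferase reagent was added and luminescence recorded after 30 min.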

[5] = target: Nuclear receptor subfamily 1 group I member 3 (Homo sapiens) (UniProt Q14994); test: qHTS assay to identify small molecule agonists of the constitutive androstane receptor (CAR) signaling pathway (AID 1224839); note: nearly all actives have a fitted effect of over 15% in size; note: potency is the fitted concentration of half-maximal effect
How it was run: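 Readout: firefly luciferase luminescence via ONE-Glo. System: HepG2 double-stable for hCAR and CYP2B6-2.2kb. Conditions: 15-point compound titration, PK11195 at 0.75 uM final, 24 h incubation.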

[6] = qHTS assay to identify small molecule antagonists of the estrogen related receptor signaling pathway with the pleiotropic PPARgamma coactivator (PGC) from Tox21 10K library - cell viability counter screen (AID 1224840; active = well fitted cell-killing curve with a large enough effect in the repeat runs, not every such curve was filed as active; note: nearly all actives have a fitted effect of over 40% in size)
How it was run: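 Viability counter screen, PGC/ERR cells: 17.5 h compound exposure at 37 C, CellTiter-Fluor fluorescence endpoint.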

[7] = target: Thyrotropin receptor (Homo sapiens) (UniProt P16473); test: qHTS assay to identify small molecule agonists of the thyroid stimulating hormone receptor (TSHR) signaling pathway (AID 1224843; calls by dose curve; note: nearly all actives have a fitted effect of over 45% in size)
Chain of Thyrotropin receptor (Homo sapiens) (P16473 whole entry, looked up): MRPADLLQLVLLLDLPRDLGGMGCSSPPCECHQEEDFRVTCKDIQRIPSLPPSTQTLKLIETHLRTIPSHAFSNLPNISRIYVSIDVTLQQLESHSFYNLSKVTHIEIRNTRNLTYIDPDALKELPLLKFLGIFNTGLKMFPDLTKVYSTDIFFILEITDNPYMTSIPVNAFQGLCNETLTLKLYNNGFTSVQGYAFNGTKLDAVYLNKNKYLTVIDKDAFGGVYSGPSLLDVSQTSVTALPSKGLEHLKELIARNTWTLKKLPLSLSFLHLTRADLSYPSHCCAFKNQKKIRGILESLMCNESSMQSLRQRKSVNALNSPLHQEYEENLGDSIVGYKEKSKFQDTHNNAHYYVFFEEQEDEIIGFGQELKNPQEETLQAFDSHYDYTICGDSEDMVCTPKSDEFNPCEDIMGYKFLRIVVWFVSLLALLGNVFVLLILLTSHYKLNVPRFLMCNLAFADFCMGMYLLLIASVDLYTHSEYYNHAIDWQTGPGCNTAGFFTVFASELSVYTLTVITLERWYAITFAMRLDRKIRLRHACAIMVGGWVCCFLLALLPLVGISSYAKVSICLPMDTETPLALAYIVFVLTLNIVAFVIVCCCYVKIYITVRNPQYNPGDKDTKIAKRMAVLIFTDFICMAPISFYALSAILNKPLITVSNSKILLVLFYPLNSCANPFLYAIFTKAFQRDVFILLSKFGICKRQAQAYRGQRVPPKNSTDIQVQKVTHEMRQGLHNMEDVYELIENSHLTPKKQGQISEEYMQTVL
How it was run: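 HEK293/TSHR, 800 cells/well; cpd 30 min RT; add cAMP-d2 + anti-cAMP-cryptate, 1 h RT; fluorescence read on plate reader. 15-pt titration, n=3.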

[8] = qHTS assay to identify small molecule antagonists of the estrogen related receptor signaling pathway with the pleiotropic PPARgamma coactivator (PGC) from Tox21 10K library (AID 1224841; call rule not given here; note: actives are mostly falling curves and most rising ones were filed inactive; nearly all actives have a fitted effect of over 50% in size; note: potency is the fitted concentration of half-maximal effect)
How it was run: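 In the PGC/ERR line, DMSO solutions of test chemicals are pin-delivered to 2,000 cells/well six hours after dispensing. Following eighteen hours' incubation, One-Glo reagent is added and luminescence recorded.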

[9] = qHTS assay to identify small molecule agonists of the hypoxia (HIF-1) signaling pathway - cell viability counter screen (AID 1224844; calls by dose curve; note: nearly all actives have a fitted effect of over 50% in size; note: potency is the fitted concentration of half-maximal effect)
How it was run: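 Same wells as the HIF-1 reporter screen; ME-180 cells carrying HRE-bla, 17 hr treatment at 37C; CellTiter-Glo luminescence read after 30 min at room temperature.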

[10] = qHTS assay to identify small molecule agonists of the estrogen related receptor signaling pathway with the pleiotropic PPARgamma coactivator (PGC) from Tox21 10K library (AID 1224842); note: nearly all actives have a fitted effect of over 15% in size
How it was run: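 PGC/ERR reporter cell line, 2,000 cells per well, incubated 6 h at 37 C before 23 nL compound in DMSO was added. After 18 h at 37 C, One-Glo luminescence read following 30 min at room temperature.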

Row | SMILES | Potency [1] | Potency [2] | Potency [3] | Potency [4] | Potency [5] | Potency [6] | Potency [7] | Potency [8] | Potency [9] | Potency [10]
1 | CC[C@H](C)[C@@H](C(=O)O)n1sc2ccccc2c1=O | 17.8 µM (active) | inactive | inactive | inactive | inactive | inactive | inactive |  |  | 
2 | CCOc1nc2cccc(C(=O)O)c2n1Cc1ccc(-c2ccccc2-c2nn[nH]n2)cc1 | inactive | inactive | inactive | inactive | inactive | inactive | inactive | inactive | inactive | 
3 | CC1=CCC(C(C)C)C=C1 (stereo unspecified) | inactive | inactive | inactive | inactive | inactive | inactive |  |  |  | 
4 | COc1ccc2[nH]c(S(=O)Cc3ncc(C)c(OC)c3C)nc2n1 (stereo unspecified) | inactive | inactive | inactive | inactive | 26.6 µM (active) | inactive |  |  | inactive | inactive
5 | CC/C(=C\C(=N/O)C(N)=O)C(C)[N+](=O)[O-] (stereo unspecified) | inactive | inactive | inactive | inactive | inactive | inactive | inactive | inactive | inactive | 
6 | CC(=O)SCc1ccco1 | inactive | inactive | inactive | inactive | inactive | inactive | inactive |  |  | 
7 | CCCCCCCCC(CO)CCCCCC (stereo unspecified) | inactive | inactive | inactive | inactive | inactive | inactive | inactive | inactive |  | 
8 | Cc1cccc(OCCOc2cccc(C)c2)c1 | inactive | inactive | inactive | inactive | 29 µM (active) | inactive |  | inactive | inactive | inactive
9 | CCCCCCOC(=O)CCC | inactive | inactive | inactive | inactive | inactive | inactive | inactive |  |  | 
10 | CC(O)C1CCCCC1 (stereo unspecified) | inactive | inactive | inactive | inactive | inactive | inactive | inactive | inactive | inactive | inactive
11 | CC(=O)NCCCS(=O)(=O)O | inactive | inactive | inactive | inactive | inactive | inactive | inactive |  |  | 
12 | OCC1CC2CC1C1CCC(CO)C21 (stereo unspecified) | inactive | inactive | inactive | inactive | inactive | inactive | inactive | inactive |  | 
13 | CC[C@H](C)[C@H](N)C(=O)O | inactive | inactive | inactive | inactive | inactive | inactive | inactive | inactive | inactive | inactive
14 | CC(=O)O[C@H]1C[C@@H]2CC[C@@H]3[C@H](CC[C@@]4(C)[C@H]3C[C@H]([N+]3(C)CCCCC3)[C@@H]4OC(C)=O)[C@@]2(C)C[C@@H]1N1CCCCC1 | inactive | inactive | inactive | inactive | inactive | inactive | inactive |  | inactive | 
15 | C=C(C)C(=O)OCCN(C)C | inactive | inactive | inactive | inactive | inactive | inactive |  |  | inactive | 
16 | CCCCOC(=O)/C=C\C(=O)OCCCC | inactive | inactive | inactive | inactive | inactive |  | inactive | inactive | inactive | inactive
17 | Nc1nc(CC(=O)O)cs1 | inactive | inactive | inactive | inactive | inactive |  | inactive | 48.7 µM (active) |  | 
18 | O=C(Cl)c1c(Cl)cccc1Cl | inactive | inactive | inactive | inactive | inactive | inactive | inactive |  | inactive | 
19 | CN(c1nccc(=O)[nH]1)C1CCN(c2nc3ccccc3n2Cc2ccc(F)cc2)CC1 | inactive | inactive | inactive | inactive | inactive | inactive | inactive |  | inactive | 
20 | N=C(N=C(N)N)N1CCOCC1 | inactive | inactive | inactive | inactive | inactive |  | inactive | inactive |  | inactive
21 | O=CNc1ccccc1 | inactive | inactive | inactive | inactive | inactive |  |  | inactive | inactive | 
22 | Nc1cnn([C@@H]2O[C@H](CO)[C@@H](O)[C@H]2O)c(=O)n1 | inactive | inactive | inactive | inactive | inactive |  | inactive |  | inactive | 
23 | CC(C(=O)O)c1ccc(C(=O)c2ccccc2)s1 (stereo unspecified) | 15.5 µM (active) | inactive | inactive | inactive | 16.8 µM (active) | inactive |  |  | inactive | 
24 | CCCCCCCCCCCCC(=O)O | 63.5 µM (active) | inactive | inactive | inactive | inactive | inactive | inactive |  | inactive | 
25 | Cc1ccc(O)c([C@H](CCN(C(C)C)C(C)C)c2ccccc2)c1 | inactive | inactive | inactive | inactive | inactive |  | inactive |  |  | 
26 | CN1CCC(=C2c3ccccc3CCc3sccc32)CC1 | inactive | inactive | inactive | inactive | inactive |  | inactive | inactive | 16.9 µM (active) | 
27 | COc1ccc(OC)c(OC)c1 | inactive | inactive | inactive | inactive | inactive | inactive | inactive |  | inactive | 
